Bioassay records: PubChem, National Center for Advancing Translational Sciences (NCATS)
D1 potentiator – enhances dopamine response at the human D1 receptor; P21728; HEK293 TREx D1 cells, calcium flux, dopamine EC20 potentiation; potentiation, % at 10 µM; actives 0.036% (n = 360,000); AID 504651; in the data active = potentiation above about 30%; also: 0% is about no effect
D1 antag – blocks dopamine activation of the human D1 receptor; HEK293 TREx D1 cells, calcium flux, dopamine EC80; active compounds read low; activity change, negative = inhibition, % at 10 µM; actives 3.2% (n = 360,000); in the data active = activity change below about -30%; also: % is scaled to controls: 0 for no effect and ±100 for the full control effect
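Tetracycline-induced HEK293 Trex D1 cells, force-coupled to calcium, dye-loaded; compounds added and read 180 s, then EC80 dopamine added and calcium flux tracked kinetically another 180 s.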
DRD3 agonist – activates the human D3 dopamine receptor; P35462; D3R DiscoveRx beta-arrestin cells, luminescence, 90 min; max activation, %; actives 0.58% (n = 410,000); in the data active = max activation above about 30%; also: 0% is about no effect
Target sequence (P35462 whole entry, looked up): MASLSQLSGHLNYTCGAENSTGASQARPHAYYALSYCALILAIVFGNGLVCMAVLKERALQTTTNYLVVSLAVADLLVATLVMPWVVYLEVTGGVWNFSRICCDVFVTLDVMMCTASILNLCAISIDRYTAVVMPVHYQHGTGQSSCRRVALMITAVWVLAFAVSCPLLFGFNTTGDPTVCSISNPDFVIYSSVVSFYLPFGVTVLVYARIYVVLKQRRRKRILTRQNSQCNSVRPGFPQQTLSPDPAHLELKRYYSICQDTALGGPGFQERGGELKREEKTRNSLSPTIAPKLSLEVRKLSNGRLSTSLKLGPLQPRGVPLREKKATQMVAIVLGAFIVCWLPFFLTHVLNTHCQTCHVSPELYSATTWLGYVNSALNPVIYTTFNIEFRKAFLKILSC
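Cells at 1500/well, incubated overnight, then treated with pinned compounds (dopamine as control) for 90 min at 37 degrees C. DiscoveRx reagent added for 30 - 60 minutes at room temperature; luminescence read.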
D1 agonist – agonists of human D1 dopamine receptor. HEK293 T-REx D1 cells, calcium flux, agonist mode. activation, % at 2 µM. actives 1% (n = 360,000); in the data active = activation above about 30%; also: 0% is about no effect
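Agonism was scored from calcium flux recorded over 180 s (1 read/s) after pintool compound addition, following a 10-cycle baseline. Cells were inducible force-coupled HEK293 TREx D1, plated overnight at 30 C and loaded with no-wash calcium dye.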
D3 antag – blocks the human D3 dopamine receptor. P35462. D3R cells, DiscoveRx beta-arrestin luminescence, antagonist mode; active compounds read low. max response, negative = inhibition, %. actives 2.5% (n = 360,000). AID 652054; in the data active = max response below about -50%; inconclusive = no clear call, values can overlap the other calls; also: % is scaled to controls: 0 for no effect and ±100 for the full control effect
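Cells expressing the human receptor were seeded at 1500 cells/well, incubated overnight at 37 degrees C in 5% CO2, then exposed to library compounds with dopamine controls for 90 minutes at 37 degrees C before luminescent detection.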
Active calls of the source: *; ? = inconclusive; . = no result shown. This is a sample that favours compounds with a hit; in the whole collection about 6% have one here.

SMILES	D1 potentiator	D1 antag	DRD3 agonist	D1 agonist	D3 antag
Cc1ccc(OCC(=O)OCc2cc(=O)n3c(C)csc3n2)cc1	-6	-12	1	7	.
CCOc1ccc(-c2cc(C(=O)NCCc3ccc(C)cc3)c3ccccc3n2)cc1	3	0	7	-1	.
Cc1ccc(C)c(CN2C(=O)c3ccccc3S(=O)c3ccc(C(=O)NCCc4ccc(Cl)cc4)cc32)c1 (configuration not stated)	-2	15	-6	15	.
CCCCn1cc(S(=O)(=O)c2ccc(OC)cc2)c(=O)c2cc(CC)ccc21	1	15	1	1	.
O=C(NNc1ccccc1[N+](=O)[O-])Nc1ccc(Cl)c(Cl)c1	3	-27	-6	14	-7
Cc1nnc(N2CCN(C(=O)Nc3cccc(C(F)(F)F)c3)CC2)c2nn(-c3ccccc3)c(C)c12	-6	5	5	3	.
CN(C1CCCCC1)S(=O)(=O)c1ccc(C(=O)Nc2sc3c(c2C(N)=O)CC(C)(C)NC3(C)C)cc1	7	0	-1	28	?
O=C(Nc1ccc(F)c(Cl)c1)C1CCN(S(=O)(=O)c2ccc3[nH]c(=O)ccc3c2)CC1	-7	-6	4	2	.
Cc1ccccc1N=Nc1c(O)n(C)c2ccccc12	-4	-39*	-3	5	-27
CCn1nc(C(=O)OCC(=O)NCC(C)C)c2ccccc2c1=O	3	6	10	1	-1
N/C(=N\OC(=O)COc1ccc([N+](=O)[O-])cc1)c1cccnc1	38*	-2	3	2	5
Cc1nn(CC(=O)NCc2cc3ccccc3[nH]2)c(C)c1[N+](=O)[O-]	-18	-41*	-1	-2	3
Cc1noc(C)c1C(=O)OCC(=O)Nc1cccc(S(=O)(=O)N(C)C)c1	2	2	0	4	0
O=C(NCCN1CCN(c2ccccc2F)CC1)C1CC(=O)N(C2CCCC2)C1 (configuration not stated)	.	.	-9	.	-66*
CC1(C)CC(CC(=O)NC(=S)Nc2ccc([N+](=O)[O-])cc2)C(=O)O1 (configuration not stated)	-7	2	-14	2	-83*
COc1ccc(/C=C(\C#N)C(=O)NCCc2ccccc2)cc1OCc1ccccc1	-3	-26	3	33*	-5
CC(=O)NC(Cc1ccc(F)cc1)C(=O)NC1CCN(S(=O)(=O)c2ccccc2)CC1 (configuration not stated)	-7	8	-7	1	-2
CCOc1cccc(Oc2ncccc2C(=O)/C(C#N)=C/N(C)C)c1	-3	-38*	6	3	9
CCc1ccc(C(=O)NC(Cc2c[nH]c3ccccc23)C(=O)OCC(=O)c2ccc(Br)cc2)cc1 (configuration not stated)	-5	-6	-11	3	.
O=C(Nc1ccccc1)Nc1ccc(Br)c(Cl)c1	-8	-31*	3	26	2
COc1ccc(S(=O)(=O)Nc2cccc3c2O[C@@H](CN(C)Cc2ccc(C(=O)O)cc2)[C@@H](C)CN([C@H](C)CO)C3=O)cc1	.	.	50*	.	3
CN(C)S(=O)(=O)c1ccc(N2CCCC2)c(C(=O)Nc2ccc(F)cc2F)c1	-5	-14	-4	3	-11
COC(=O)CC1Oc2ccc(F)cc2-n2cc(-c3ccc(C)cc3)nc21 (configuration not stated)	-4	-2	-15	0	.
C=C(C)Cn1c(NCCOC)nc2c1c(=O)[nH]c(=O)n2C	4	-40*	5	-1	12
C[C@@H](O)[C@H]1C(=O)N2C(C(=O)O)=C([C@H]3CCCO3)S[C@H]12	.	.	-2	.	.
SMILES	D1 potentiator	D1 antag	DRD3 agonist	D1 agonist	D3 antag
CCCOc1ccc(C(=O)NCC(c2cccs2)N(C)C)cc1OC (configuration not stated)	-6	-12	-29	3	?
COC(=O)c1ccccc1NC1=C/C(=N\S(=O)(=O)c2cccs2)c2ccccc2C1=O	-5	1	-48	9	-93*
O=C(NCCn1cc(SCc2ccccc2Cl)c2ccccc21)c1cccs1	-4	1	2	2	.
CCOC(=O)C1=C(O)/C(=C/c2cc(OC)c(OC)c(OC)c2)N=C1C	-8	-38*	-13	3	3
Cc1ccccc1-n1c(SCC(=O)Nc2ccc(Cl)cc2Cl)nc(O)cc1=O	-3	-13	1	2	.
CCOCCn1ccc2c(OCC(=O)Nc3ccc(C(N)=O)cc3)cccc2c1=O	0	.	2	4	.
O=C(O)c1ccccc1OP(=O)(O)O	.	.	-5	.	.
CCN(C/C=C/c1ccccc1OC)Cc1ccccc1	-7	-19	-25	-2	-82*
COc1cccc(C2c3[nH]c4ccccc4c3CCN2Cc2cnc(C)s2)c1OC (configuration not stated)	6	-43*	21	1	102
CN(Cc1ccccc1)C(=O)COC(=O)c1ccccc1NS(=O)(=O)c1cccc(N)c1	-6	-32*	-1	6	5
C/C(=N/NC(=O)c1cc2ccccc2cc1O)C1C(=O)c2ccccc2C1=O	6	-19	0	3	-56*
COc1ccc(NC(=O)CC2C(=O)N(c3cccc(OC)c3)C(=O)N2Cc2cccnc2)cc1 (configuration not stated)	2	-65*	6	0	.
O=C(NCC(c1ccc2c(c1)OCO2)N1CCN(c2ccccc2)CC1)C(=O)Nc1ccccc1 (configuration not stated)	0	-2	7	2	.
Cn1c2ccccc2c2cc([N+](=O)[O-])ccc21	1	-6	5	1	-1
CN(C)Cc1cc(CCNC(=O)c2ccc(Cl)cc2)ccc1O	-10	-37*	7	4	?
Cc1nnc(NC2CCCCC2)[nH]c1=O	-2	-3	-1	3	19
CC(NC(=O)COC(=O)c1ccco1)C12CC3CC(CC(C3)C1)C2 (configuration not stated)	4	-5	.	1	.
CCOC(=O)/C(=N\Nc1ccc(C(C)=O)cc1)c1csc(Nc2ccccc2)n1	-7	2	3	54*	28
CCOC(=O)COc1ccc(S(=O)(=O)Nc2ccc3c(c2)OCCO3)cc1	-5	-20	5	33*	11
Cc1ccc2c(Sc3ccccc3)c(C(=O)NCc3ccccc3F)[nH]c2c1	-1	-44*	1	1	.
Cc1ccccc1OCC(=O)N/N=C/c1ccc(N(C)C)cc1	-5	1	-5	1	1
C#CCOCCOCCOCCNc1nc(N2CCN(C(=O)CCCCCCCCCCNC(=O)[C@@H](CCC(=O)O)n3cc(CCCCCN)nn3)CC2)nc(N2CCN(C(=O)CCCCCCCCCCNC(=O)[C@H]([C@@H](C)CC)n3cc(CCCCCN)nn3)CC2)n1	37*	54	35*	19	10
COC(=O)COc1ccc(S(=O)(=O)Nc2ccc3c(c2)OCO3)cc1	-10	-17	-7	12	-12
O=C(CNC(=S)N(CCCN1CCOCC1)Cc1cccs1)NCc1ccccc1Cl	2	-4	0	4	-58*
O=C(Cn1c(S(=O)(=O)Cc2ccccc2)nc2ccccc21)N1CCCCC1	.	-35*	-11	4	-13
CCCCN(C/C=C/c1ccccc1OC)Cc1ccccc1	2	-4	-15	10	?
